Bioassay records: PubChem BioAssay, National Center for Advancing Translational Sciences (NCATS)
KinaseGlo FLuc – counter-screen: inhibitors of Kinase-Glo firefly luciferase | Q27757 | Kinase-Glo luciferase, ATP luminescence, 8 min | Potency, µM (highest dose often 38.3 µM), usual class: inhibitors | 200,000 compounds, 0.28% hits | AID 1379; further: nearly all actives have a fitted effect of over 60% in size
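Kinase-Glo luciferase light output from ATP and luciferin was measured with 10 uM ATP, within the enzyme's linear range. Buffer: 50 mM imidazole pH 7.2, 50 mM KCl, 7 mM MgCl2, 0.01% Tween 20, 0.05% BSA; luminescence read after 8 min at ambient temperature.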
HPGD block – blocks human HPGD enzyme activity. purified HPGD, NADH fluorescence kinetic, PGE2 substrate. P15428. 150,000 compounds, 4.3% hits. Potency, µM, usual class: inhibitors; active means well fitted inhibition curve with a large enough effect, not every such curve was filed as active; inconclusive means small, poorly fitted or top-dose-only effect, or another doubt; inactive means no such curve, though single readings can be large or run the other way
Target sequence (P15428 whole entry, looked up): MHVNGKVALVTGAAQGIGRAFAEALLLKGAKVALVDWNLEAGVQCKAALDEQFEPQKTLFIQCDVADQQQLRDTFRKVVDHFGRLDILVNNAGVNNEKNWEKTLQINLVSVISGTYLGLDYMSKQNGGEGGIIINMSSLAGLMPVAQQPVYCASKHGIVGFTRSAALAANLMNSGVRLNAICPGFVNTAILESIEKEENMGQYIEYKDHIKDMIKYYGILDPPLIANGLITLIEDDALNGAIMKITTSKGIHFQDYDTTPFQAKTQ
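20 nM HPGD preincubated 15 min at room temperature with compound in 50 mM Tris-HCl pH 8, 0.01% Tween 20. Started with 1 mM NAD+ and 30 uM prostaglandin E2; NADH fluorescence (360/450 nm) read 5 times over 30-s intervals, last minus first.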
ALDH1A1 inh – inhibitors of human aldehyde dehydrogenase 1A1 | P00352 | Purified ALDH1A1, NADH fluorescence, propionaldehyde substrate | Potency, µM (titrated, usually from 75.3 µM), actives largely listed as inhibitors | 220,000 compounds, 7.3% hits | AID 1030; active means well fitted inhibition curve with a large enough effect, not every such curve was filed as active; inconclusive means small, poorly fitted or top-dose-only effect, or another doubt; inactive means no such curve, though single readings can be large or run the other way
Target sequence (P00352 whole entry, looked up): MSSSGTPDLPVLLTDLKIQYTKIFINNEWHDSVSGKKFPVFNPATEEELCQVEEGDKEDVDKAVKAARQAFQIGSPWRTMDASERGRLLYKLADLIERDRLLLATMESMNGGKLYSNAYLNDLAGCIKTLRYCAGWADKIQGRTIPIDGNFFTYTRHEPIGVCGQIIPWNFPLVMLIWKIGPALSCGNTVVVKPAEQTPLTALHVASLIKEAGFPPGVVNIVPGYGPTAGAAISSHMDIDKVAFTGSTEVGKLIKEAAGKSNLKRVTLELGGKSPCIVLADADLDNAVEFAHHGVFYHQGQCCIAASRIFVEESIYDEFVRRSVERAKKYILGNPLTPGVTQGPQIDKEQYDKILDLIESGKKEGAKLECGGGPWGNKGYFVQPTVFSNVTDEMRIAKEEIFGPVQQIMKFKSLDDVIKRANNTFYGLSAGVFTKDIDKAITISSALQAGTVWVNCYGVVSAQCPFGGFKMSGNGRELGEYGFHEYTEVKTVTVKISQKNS
HttQ103 aggreg – mutant huntingtin aggregation inhibition. PC12 HttQ103-GFP aggregates, Acumen cytometry, 40 h. 220,000 compounds, 1.1% hits. Potency, µM (doses to about 46.1 µM), actives largely listed as inhibitors; further: nearly all actives have a fitted effect of over 60% in size
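PC12/HTTQ103-GFP, ecdysone-inducible; teb 100 nM; cpd qHTS titration; GFP aggregates read on laser cytometer, Ex 488/Em 500-530 nm.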
HTT cytoprotect – cytoprotection in Huntington HTT-Q103 PC12 cell model | PC12 HTT-Q103 induced, cytoprotection, ATP luminescence, 40 h | Potency, µM (top dose mostly 56.4 µM), actives largely listed as activators | 230,000 compounds, 0.14% hits; further: nearly all actives have a fitted effect of over 45% in size
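PC12 cells with ecdysone-inducible HTT exon 1 Q103-GFP, induced with 100 nM tebufenozide and co-treated with library compounds in a dose series (1536-well, 1500 cells/well). Cytoprotection read as ATP content by ATPlite luminescence.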
Lamin A splicing – changes lamin A minigene splicing in HeLa cells; HeLa LMNA splicing GFP/RFP minigene ratio, 48 h; Potency, µM (top dose mostly 46.1 µM), most hits filed as inhibitors; 200,000 compounds, 0.01% hits; AID 1487; active means well fitted inhibition curve with a large enough effect in the signal ratio, with a control signal flat, not every such curve was filed as active; inconclusive means small, poorly fitted or top-dose-only effect, or effect the other way, or a change in a side signal; the % refers to the signal ratio
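S3 HeLa cells stably expressing lamin A-EGFP splicing minigene plus DsRed2, 600 cells/well, 48 h compound exposure at 37C. Laser-scanning cytometry; analysed as GFP (500-530 nm)/RFP (575-640 nm) total intensity ratio; 0.5% DMSO vehicle.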
Each line names hits and unclear results; the compound was inactive in the other large screens. The list is not random: actives were taken first. Their share in the collection is about 9%. Unless noted, the call rests on the fitted dose curve; in most records, active means well fitted curve in the direction sought with a large enough effect; inconclusive means small, poorly fitted or top-dose-only effect, or another doubt; inactive means no such curve, though single readings can be large; an effect the other way counts as inactive or inconclusive.

O=C(CSc1nnc(Cc2ccccc2)o1)N1CCCc2ccccc21	HPGD block inconclusive, ALDH1A1 inh 18µM
O=C(Cc1cccs1)NCCSc1c(-c2ccc(Cl)cc2)[nH]c2ccccc12	HPGD block inconclusive, ALDH1A1 inh inconclusive, HttQ103 aggreg 22µM, Lamin A splicing inconclusive (no result: HTT cytoprotect)
Cc1c(C(=O)N2CCc3ccccc3C2)sc2nc(-c3ccccc3)cn12	HPGD block 7.1µM, ALDH1A1 inh inconclusive, Lamin A splicing inconclusive
O=C(NCc1ccc2c(c1)CCN2C(=O)c1ccncc1)c1ccccc1Br	none (no result: KinaseGlo FLuc, HPGD block, ALDH1A1 inh, HttQ103 aggreg, HTT cytoprotect)
O=C(c1ccc(Cl)nc1)c1cccs1	none (no result: KinaseGlo FLuc, HPGD block, ALDH1A1 inh, Lamin A splicing)
CCC(CC)NC(=O)CC(c1ccccc1)c1ccccc1	HTT cytoprotect inconclusive, Lamin A splicing inconclusive (no result: HPGD block)
CCCC1=[N+](CC)CCn2c(C)ccc21	HttQ103 aggreg 11µM
CC(=O)c1ccccc1NC(=O)Cn1c(=O)cnc2ccccc21	ALDH1A1 inh 1.8µM, Lamin A splicing inconclusive
NC(=O)c1ccc(NC(=O)CN2CCN(c3ccc(Cl)cc3)CC2)cc1	ALDH1A1 inh 22µM, HttQ103 aggreg inconclusive (no result: HPGD block, HTT cytoprotect, Lamin A splicing)
COc1ccccc1CN(Cc1cc2cc(C)ccc2[nH]c1=O)Cc1nnnn1CC1CCCO1 (configuration not stated)	ALDH1A1 inh inconclusive
Cc1cccc(N(C)S(=O)(=O)c2ccc3c(c2)NC(=O)CC(=O)N3)c1	none (no result: HPGD block)
O=C(c1cc([N+](=O)[O-])ccc1N1CCCC1)N1CCCC1	none (no result: HPGD block)
NC(=O)c1cccc([N+](=O)[O-])c1	none (no result: KinaseGlo FLuc, HttQ103 aggreg, Lamin A splicing)
COc1ccc(C(=O)N2CCCC2)cc1	HPGD block 6.3µM
O=C(Oc1ccccc1/C=C\C(=O)c1cc2ccccc2o1)c1ccccc1	ALDH1A1 inh 11µM, HttQ103 aggreg inconclusive
NNC(=O)c1ccc([N+](=O)[O-])c(CS(=O)(=O)c2ccc(Cl)cc2)c1	ALDH1A1 inh 11µM
O=C(/C=C\Nc1ccccn1)c1ccccc1	KinaseGlo FLuc inconclusive
CCN(CC)C(=O)c1ccc(COc2ccccc2Cl)cc1	HPGD block 0.35µM, ALDH1A1 inh inconclusive
O=C1CC(c2ccco2)CC(O)=C1C=Nc1cc(Cl)ccc1Cl (configuration not stated)	ALDH1A1 inh inconclusive, HttQ103 aggreg inconclusive
COc1ccc(Cl)cc1C(=O)NCc1cnn(C)c1C	none
CC(C)=NNc1nc(-c2ccccc2)cs1	Lamin A splicing inconclusive
Cc1ccc(-n2ncc(C(=O)N3CCN(Cc4ccccc4)CC3)c2C2CCN(C(=O)OC(C)(C)C)CC2)cc1	none (no result: KinaseGlo FLuc, HPGD block, ALDH1A1 inh, HttQ103 aggreg, HTT cytoprotect)
CCOC(=O)N1CCN(c2c(NCc3cccs3)c(=O)c2=O)CC1	HPGD block 28µM, ALDH1A1 inh inconclusive
CC(=O)OCC(=O)NCC(=O)c1c[nH]c2ccccc12	HPGD block 15.8µM (no result: HTT cytoprotect)
N#C/C(=N\Nc1ccc([N+](=O)[O-])cc1)C(N)=S	none (no result: KinaseGlo FLuc, HPGD block, ALDH1A1 inh, Lamin A splicing)
COc1ccc(/C=C/C(=O)N2CCCc3ccccc32)cc1	HPGD block 11.2µM, ALDH1A1 inh inconclusive, Lamin A splicing inconclusive
c1ccc(CCc2nn3c(Cn4cnc5ccccc54)nnc3s2)cc1	HPGD block 15.8µM, ALDH1A1 inh 3.55µM
CCN1C(=O)C(O)(CC(=O)c2ccc(-n3cccc3)cc2)c2ccccc21 (configuration not stated)	none
COc1ccc(-c2nc3cnc(N4CCOCC4)nc3n(CCC#N)c2=O)cc1	ALDH1A1 inh inconclusive (no result: HttQ103 aggreg, Lamin A splicing)
CC1CCCN(S(=O)(=O)c2ccc(S(=O)(=O)NC(C)c3cccs3)cc2)C1 (configuration not stated)	ALDH1A1 inh 38µM, Lamin A splicing inconclusive
O=C(/C=C/c1ccc2c(c1)OCO2)c1ccccn1	Lamin A splicing inconclusive (no result: KinaseGlo FLuc, HPGD block, ALDH1A1 inh)
CCn1nc(C(=O)OCC(=O)NCC(C)C)c2ccccc2c1=O	none (no result: HPGD block)
O=C1C2ON(c3ccccc3)C(c3cccnc3)C2C(=O)N1Cc1ccccc1 (configuration not stated)	ALDH1A1 inh 35µM
Cc1ccc(-c2c(C(=O)Nc3ccccc3F)oc(=O)c3ccccc23)cc1	none (no result: KinaseGlo FLuc, HPGD block, ALDH1A1 inh, HttQ103 aggreg, HTT cytoprotect)
COCc1cc(C)nc(SCC(=O)Nc2ccc(C)c(C)c2)c1C#N	HPGD block inconclusive, ALDH1A1 inh inconclusive
CCCc1c(OCC(O)COc2ccc3c(=O)cc(C(=O)O)oc3c2CCC)ccc(C(C)=O)c1O (configuration not stated)	HPGD block 18µM (no result: HttQ103 aggreg, Lamin A splicing)
O=C(/C=C/c1ccccc1)c1ccccn1	KinaseGlo FLuc 14µM, Lamin A splicing inconclusive
N#C/C(=C/c1ccc(N2CCCCC2)o1)c1cccc(F)c1	HPGD block inconclusive, ALDH1A1 inh inconclusive, HTT cytoprotect inconclusive
O=c1[nH]c2ccc(S(=O)(=O)N3CCCCC3)cc2o1	none
CCCCN(C)C(=O)c1nc2ccccn2c1CNCCCn1ncc2ccccc21	none (no result: KinaseGlo FLuc, HPGD block, ALDH1A1 inh, Lamin A splicing)
CSc1nnc(C)c(/C=C/Nc2ccc(F)cc2F)n1	ALDH1A1 inh inconclusive, Lamin A splicing inconclusive (no result: HPGD block, HTT cytoprotect)
CC(C)c1ccccc1NC(=S)NC1CCN(Cc2ccccc2)CC1	none
CCOCC(=O)N1CCN(c2cccc(Cl)c2)CC1	ALDH1A1 inh 3.16µM (no result: HPGD block, Lamin A splicing)
COc1ccc(OCc2nn3c(Cn4cnc5ccccc54)nnc3s2)cc1	HPGD block 14.1µM, ALDH1A1 inh 22.4µM, HttQ103 aggreg 25.1µM, Lamin A splicing inconclusive
O=S(=O)(c1ccc2c(c1)OCCO2)N1CCC(n2nnc3cc(C(F)(F)F)ccc32)CC1	HttQ103 aggreg 10µM, Lamin A splicing inconclusive
N[C@@H](CSS(=O)(=O)O)C(=O)O	HPGD block 28µM (no result: HttQ103 aggreg, Lamin A splicing)
COc1ccc(-c2csc(NC(=S)NC(=O)c3ccco3)n2)cc1	none (no result: HPGD block, Lamin A splicing)
CCOC(=O)CNC1CC(=O)N(c2cccc(Cl)c2)C1=O (configuration not stated)	ALDH1A1 inh 18µM
COc1ccccc1/C=C/C=N/n1c(-c2n[nH]c3c2CCC3)n[nH]c1=S	ALDH1A1 inh 8.91µM (no result: KinaseGlo FLuc, HPGD block, Lamin A splicing)
CCN1CCCC1Cn1cnc2c([nH]c3ccc(Cl)cc32)c1=O (configuration not stated)	HPGD block inconclusive, ALDH1A1 inh inconclusive
Cc1ccc(-c2cc(C(F)F)nc(NCc3cccnc3)n2)cc1	ALDH1A1 inh inconclusive, Lamin A splicing inconclusive
O=C(Cc1ccccc1F)Nc1nc(-c2cccnc2)cs1	ALDH1A1 inh 25µM, HttQ103 aggreg inconclusive (no result: HPGD block, Lamin A splicing)
C=C(C)CSc1nc2nc(C)cc(C)n2n1	ALDH1A1 inh inconclusive
COc1cccc(NC(=O)CCN2CCN(c3ccccc3F)CC2)c1	none
CCCCCc1nc2c(=O)[nH]c3ccccc3c2o1	none
Cc1cc(NC(=O)c2cnn3c(C(F)F)cc(C4CC4)nc23)no1	ALDH1A1 inh 5µM
